# JMJD2A Tudor – qHTS Assay for Inhibitors of JMJD2A-Tudor Domain | AID 504339, 2011 | actives 4.4% (n = 390,000) | Lysine-specific demethylase 4A (Homo sapiens), O75164 | Potency, µM (titrated, usually from 114 µM), without a hit: top-dose activity change, negative = inhibition, usual class: inhibitors | AlphaScreen JMJD2A-Tudor / H3K4me3 peptide binding; further: on the % scale 0 is the no-effect control and ±100 the full control effect; nearly all actives have a fitted effect of over 50% in size
# G9a block – qHTS Assay for Inhibitors of Histone Lysine Methyltransferase G9a. G9a H3K9 monomethylation, AlphaScreen, 2 h. Potency, µM (titrated, usually from 102 µM), inactives show at the top dose activity, negative = inhibition, hits mostly inhibitors. actives 8.8% (n = 350,000); further: on the % scale 0 is the no-effect control and ±100 the full control effect; nearly all actives have a fitted effect of over 75% in size
# Target sequence (Q96KQ7 913-1193 limits assumed): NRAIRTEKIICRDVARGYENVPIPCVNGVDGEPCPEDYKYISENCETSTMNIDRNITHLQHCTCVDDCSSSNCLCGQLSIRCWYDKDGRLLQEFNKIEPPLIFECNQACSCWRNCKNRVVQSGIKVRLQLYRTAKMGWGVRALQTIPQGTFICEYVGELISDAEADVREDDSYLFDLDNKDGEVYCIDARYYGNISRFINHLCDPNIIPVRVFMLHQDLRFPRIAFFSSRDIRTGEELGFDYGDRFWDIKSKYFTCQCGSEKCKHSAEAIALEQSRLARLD
#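 Using a bead-based AlphaScreen, monomethylated H3K9 product from 2 h room-temperature reactions (G9a 20 nM, peptide 500 nM, SAM 20 uM) was detected with 0.5 ug/mL rabbit anti-H3K9me1 antibody.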
# L3MBTL1 inh – qHTS Assay for the Inhibitors of L3MBTL1. Lethal(3)malignant brain tumor-like protein 1 (Homo sapiens), Q9Y468. AlphaScreen L3MBTL1–H3K9me1 peptide binding. Potency, µM (highest dose often 57.1 µM), without a hit: top-dose activity, negative = inhibition, usual class: inhibitors. actives 0.66% (n = 230,000). AID 485360, 2010; further: on the % scale 0 is the no-effect control and ±100 the full control effect; nearly all actives have a fitted effect of over 60% in size
#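 L3MBTL1 50 nM + b-AHA-H3(1-15)K9me1 75 nM, 30 min RT; compound added, 30 min RT; streptavidin donor/Ni-chelate acceptor beads 10 ug/mL each final, 30 min RT dark; AlphaScreen read.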
# Sfp PPTase inh – qHTS Assay for Inhibitors of Bacillus subtilis Sfp phosphopantetheinyl transferase (PPTase); 4'-phosphopantetheinyl transferase ffp (Bacillus subtilis), Q9F4F7; Biochemical Sfp PPTase activity, qHTS; Potency, µM, for inactives: largest response in the series, negative = inhibition, usual class: inhibitors; actives 3.5% (n = 310,000); AID 1490, 2009;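 further: the enzyme is Sfp with the accession as filed and its product quenches rhodamine fluorescence; 0% = enzyme reaction without inhibitor and -100% = no enzyme wells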
#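 After 15 min at room temperature with compound, 15 nM Sfp received 5 uM rhodamine-CoA plus 12.5 uM BHQ-2-ybbR (50 mM Hepes pH 7.6, 10 mM MgCl2). Rate came from the fluorescence difference over 30 min, ex 525/em 598 nm.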
# BAZ2B inh – qHTS Assay for Inhibitors of BAZ2B; Bromodomain adjacent to zinc finger domain protein 2B (Homo sapiens), Q9UIF8; Potency, µM (titrated, usually from 114 µM), without a hit: at the highest dose activity change, negative = inhibition, usual class: inhibitors; AlphaScreen BAZ2B-H3K14Ac peptide displacement; actives 4.4% (n = 360,000); AID 504333, 2011; further: on the % scale 0 is the no-effect control and ±100 the full control effect; nearly all actives have a fitted effect of over 60% in size
#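 Compounds, titrated to a top concentration of 110 uM, were incubated 30 min at room temperature with preformed BAZ2B/acetyl-K14 H3 peptide complex (50 nM each). Proximity signal was measured by AlphaScreen after 20 min with beads.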
# HP1b binding inh – HTS for Inhibitors of HP1-beta Chromodomain Interactions with Methylated Histone Tails; Chromobox protein homolog 1 (Homo sapiens), P83916; AlphaScreen HP1-beta / biotin-H3K9me3 peptide binding; Potency, µM (highest dose often 114 µM), for inactives: top-dose activity change, negative = inhibition, usual class: inhibitors; actives 0.56% (n = 390,000); further: nearly all actives have a fitted effect of over 70% in size
# Target sequence (P83916 whole entry, looked up): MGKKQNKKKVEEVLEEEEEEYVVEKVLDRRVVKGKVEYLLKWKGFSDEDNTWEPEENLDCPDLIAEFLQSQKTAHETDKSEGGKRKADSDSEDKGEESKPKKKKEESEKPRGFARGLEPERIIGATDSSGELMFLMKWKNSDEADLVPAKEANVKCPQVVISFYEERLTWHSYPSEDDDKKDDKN
#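 HP1-beta protein (50 nM final) preincubated 30 min at room temperature with biotinylated H3(1-18)K9me3 peptide (50 nM) in PBS pH 7.4, 0.01% Tween-20, then compound added for 30 min. AlphaScreen streptavidin donor/nickel chelate acceptor beads (10 ug/mL final), 30 min dark, luminescence read.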
# Active calls of the source: *; ? = inconclusive; . = not tested or not shown; ! = not confirmed by another sample; [ ] = remark or other dose. Compounds with a hit are over-represented: about 12% of the library has one in this group of screens. The call rests on the fitted dose curve; in most records, active means well fitted curve in the direction sought with a large enough effect; inconclusive means small, poorly fitted or top-dose-only effect, or another doubt; inactive means no such curve, though single readings can be large; an effect the other way counts as inactive or inconclusive. Potency means the concentration at half of the fitted maximal effect.
SMILES,JMJD2A Tudor,G9a block,L3MBTL1 inh,Sfp PPTase inh,BAZ2B inh,HP1b binding inh
O=C(CCN1c2ccccc2Sc2ccccc21)OCC(=O)N1CCN(C(=O)c2ccco2)CC1,?,?,-6%,11%,50µM*,?
Cc1nnc(NC(=O)c2nc(S(=O)(=O)Cc3ccccc3)ncc2Cl)s1,32µM*,40µM*,.,?,50µM*!,29%[57 µM]
CCn1nc(C)c(CNC(=O)c2ccc(OC3CCN(Cc4ccccn4)CC3)cc2)c1C,-10%,-5%,.,-1%,79µM*,11%
CCOc1ccc(Nc2nc(N)nc(CN3CCN(c4ccccc4F)CC3)n2)cc1,?,?,-6%,5%,56µM*,11%
CCOC(=O)[C@@H]1[C@H]2COc3ccccc3[C@H]2N2C(=O)N(c3ccc(OC)cc3)C(=O)[C@]12C,-24%,-6%,3%,13%,-3%,18%
O=C(O)c1cccc(O)c1O,?,.,.,.,.,35%
O=[N+]([O-])c1ccc(NN=Cc2cccc([N+](=O)[O-])c2)cc1,?,.,.,.,.,-17%
Cc1cccc(-c2nc(C#N)c(N3CCC(C)CC3)o2)c1,1%,-2%,.,11%,11%,53%
O=C(O)Cn1c(=S)sc2ccccc21,-5%,71µM*,4%,10%,89µM*,24%
COc1ccc(NC(=O)CN2CCCCCC2)cc1OC,-9%,21%,.,11%,5%,-5%
O=C(Oc1c(CN2CCOCC2)cc(Cl)c2cccnc12)c1ccc(F)cc1,22µM*,7%[59 µM],?,-10%,20µM*,-2%
COc1ccc(NC(=O)c2c(NC(=O)C(F)(F)F)sc3c2CCCCC3)cc1,-34%,?,.,.,-37%,-7%
Cc1ccccc1/C=N/Nc1ncnc2nc[nH]c12,-3%,26%,.,-5%,-20%,20%[57 µM]
COc1ccc(S(=O)(=O)N2CCN(CCCOc3ccc(F)cc3)CC2)cc1OC,-18%,-45%,.,11%,-28%,0%
COc1cccc(N=CNc2cccc(OC)c2)c1,50µM*,.,.,.,.,-20%
CCn1c(=O)cc(SCC(=O)Nc2ccc(C)c(F)c2)c2ccccc21,-4%,-3%[59 µM],.,.,-3%,25%
COc1cc(/C=C2\SC(=S)N(CCC(=O)Nc3ccccn3)C2=O)cc(OC)c1OC,-21%[57.1 µM],7.9µM*,.,25%,-20%,-20%
O=C(O)C1Nc2ccccc2C2C=CCC12 (stereo unspecified),3.5µM*,.,.,.,.,11µM*
COc1cc(C2NC(=S)NC(c3ccccc3)=C2C(C)=O)cc(Br)c1OCC(N)=O (stereo unspecified),-21%,?,-12%,-5%,-30%,30%
CCOC(=O)c1ccccc1NC(=O)Cn1ncc2c1-c1ccccc1OC2,4%,9%[59 µM],.,.,-20%,34%
O=C(Cn1nc(-c2ccccc2)oc1=O)OCC(=O)c1ccccc1,-4%,.,7%,.,.,29%
COc1ccc(N2CCN(c3oc(-c4ccccc4OC)nc3C#N)CC2)cc1,13µM*,2.5µM*,?,-15%,8.9µM*,?
CNC(=S)N/N=C/c1ccc(-c2ccc(C(=O)O)cc2)o1,-4%[11.4 µM],.,?,45µM*,?,?

# Bioassay records as filed in PubChem BioAssay.
